Drawing on PubChem BioAssay AID729 (The Scripps Research Institute Molecular Screening Center, 2007), this text covers activation for five compounds.

About 450 (0.46%) of roughly 97,000 compounds were called active. The list comes from a sample in which actives are over-represented; it also holds similar structures and randomly drawn compounds. Unmarked numbers belong to inactive results. Cut-off read from the data, not from the text of the source: active = activation above about 16%; inactive = the rest.

Sphingosine 1-phosphate receptor 2 (Homo sapiens), sequence (O95136 whole entry, looked up): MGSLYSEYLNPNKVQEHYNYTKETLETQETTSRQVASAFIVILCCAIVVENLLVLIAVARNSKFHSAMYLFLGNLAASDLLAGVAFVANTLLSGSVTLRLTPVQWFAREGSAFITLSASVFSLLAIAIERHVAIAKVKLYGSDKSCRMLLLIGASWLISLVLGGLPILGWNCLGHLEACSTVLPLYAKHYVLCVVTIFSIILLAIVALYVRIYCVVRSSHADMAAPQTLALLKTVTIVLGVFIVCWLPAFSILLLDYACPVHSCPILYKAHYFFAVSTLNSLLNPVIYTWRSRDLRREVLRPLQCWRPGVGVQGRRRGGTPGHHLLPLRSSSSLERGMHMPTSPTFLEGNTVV

The experiment has as its target Sphingosine 1-phosphate receptor 2 (Homo sapiens) (UniProt O95136). Kind of experiment: activation of human S1P2 receptor – cell-based, primary screen (AID 729).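 Note: 0% = vehicle low control and 100% = maximal reference agonist.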 To be noted: S1P2-expressing cell line, agonist reporter read-out; at 4.5 µM; active compounds read high.
Regarding `COc1cc(Cn2c(N)c(C(=O)NCc3ccco3)c3nc4ccccc4nc32)cc(OC)c1OC`, the activation is 28.7% (active).
Take `OC(Cn1c2ccccc2c2ccccc21)C[n+]1ccccc1` (stereo not given): the activation is -10.8%.
Take `O=c1c2ccccc2nc(-c2ccc(Cl)cc2Cl)n1-c1ccncc1`: the activation is -3.53%.
Under `CCOC(=O)c1c(N)n(CCN2CCOCC2)c2nc3ccccc3nc12` stands -0.82%; under `CCOC(=O)c1c(N)n(Cc2ccccc2)c2nc3ccccc3nc12`, 1.34%.
